Assay results from PubChem BioAssay (NCI).
Compounds without any hit were thinned out: in the full panel of roughly 83,000, 20% have a hit.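 Single-concentration screen, 48 h exposure, 96-well plates. Endpoint: percent growth. Below 10 = active.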 A number with no mark means an inactive call. Activity calls are given as the source filed them.

Tests used:
Assay in all cases: NCI-60 one-dose screen, 48 h (100 = growth as untreated, 0 = no growth, -100 = all killed)
Conditions in all cases: 10 µM unless noted
NCI-H23 lung = system: NCI-H23 lung
NCI-H226 lung = system: NCI-H226 lung
NCI-H322M lung = system: NCI-H322M lung
HOP-62 NSCLC = system: HOP-62 NSCLC
NCI-H460 lung = system: NCI-H460 lung
HOP-92 NSCLC = system: HOP-92 NSCLC
NCI-H522 lung = system: NCI-H522 lung
A549/ATCC NSCLC = system: A549/ATCC NSCLC
786-0 renal = system: 786-0 renal
COLO 205 colon = system: COLO 205 colon
DU-145 prostate = system: DU-145 prostate
K-562 leukemia = system: K-562 leukemia
MALME-3M melanoma = system: MALME-3M melanoma
MDA-MB-231 breast = system: MDA-MB-231 breast
RXF 393 renal = system: RXF 393 renal
SF-268 CNS = system: SF-268 CNS
SF-295 CNS = system: SF-295 CNS
SF-539 CNS = system: SF-539 CNS
UACC-257 melanoma = system: UACC-257 melanoma
M14 melanoma = system: M14 melanoma

Row | SMILES | growth (NCI-H23 lung) | growth (NCI-H226 lung) | growth (NCI-H322M lung) | growth (HOP-62 NSCLC) | growth (NCI-H460 lung) | growth (HOP-92 NSCLC) | growth (NCI-H522 lung) | growth (A549/ATCC NSCLC) | growth (786-0 renal) | growth (COLO 205 colon) | growth (DU-145 prostate) | growth (K-562 leukemia) | growth (MALME-3M melanoma) | growth (MDA-MB-231 breast) | growth (RXF 393 renal) | growth (SF-268 CNS) | growth (SF-295 CNS) | growth (SF-539 CNS) | growth (UACC-257 melanoma) | growth (M14 melanoma)
1 | CN(C)C/C=C/C(=O)Nc1cc2c(Nc3ccc(F)c(Cl)c3)ncnc2cc1O[C@H]1CCOC1 | -11.7% (active) | -7.37% (active) | -16.4% (active) | -10.8% (active) | 4.3% (active) | -11.5% (active) | -55.6% (active) | 3.14% (active) | 8.66% (active) | -65.1% (active) | -7.97% (active) | 0.783% (active) | -75.1% (active) | -13.7% (active) | -22% (active) | 6.2% (active) | 29.8% | -84.6% (active) | -70.7% (active) | -82.8% (active)
2 | Cn1ccnc1C(=O)/C=C/c1ccc(CC(=O)Nc2ccc(C(F)(F)F)cc2)cc1 | 19.4% | 48.5% | 6.96% (active) | -33.7% (active) | -0.126% (active) | 38.3% | -3.98% (active) | 6.44% (active) | 1.74% (active) | 5.87% (active) | 7.72% (active) | 6.29% (active) | 77.5% | 8.95% (active) | -1.43% (active) | 16.4% | 7.9% (active) | -36.8% (active) | 77.9% | 21.3%
3 | Nc1c(Cl)cccc1[N+](=O)[O-] | 106% | 101% | 110% | 98.8% | 104% | 96.6% | 118% | 101% | 109% | 114% | 111% | 101% | 96.7% | 99.3% | 115% | 105% | 107% | 108% | 108% | 108%
4 | CO[C@H]1C[C@@H]2CC[C@@H](C)[C@@](O)(O2)C(=O)C(=O)N2CCCC[C@H]2C(=O)O[C@H]([C@H](C)C[C@@H]2CC[C@@H](OCCO)[C@H](OC)C2)CC(=O)[C@H](C)/C=C(\C)[C@@H](O)[C@H](OC)C(=O)[C@H](C)C[C@H](C)\C=C/C=C/C=C/1C | 54.9% | 48.7% | 44.9% | 41.2% | 43.2% | 45.7% | 48.7% | 44.6% | 52.6% | 55.8% | 50.8% | 42.9% | 36.6% | 63.1% | 5.21% (active) | 51.6% | 26.3% | 41.8% | 61% | 62.2%
5 | COc1ccc(C(=O)N2c3ccccc3Sc3ccccc32)c(F)c1 | 32.4% | 46.1% | 44.2% | 37.1% | 12% | 42.3% | 0.479% (active) | 27.2% | 23.1% | 8.26% (active) | 5.05% (active) | 12.7% | 46.6% | 52.5% | -23.1% (active) | 53.1% | 8.85% (active) | -15.8% (active) | 67.1% | 2.04% (active)
6 | COC(=O)[C@H](C)NC(=O)[C@@H](OC)[C@@H]1Cc2cc3cc(OC4CC(OC5CC(O)C(O)C(C)O5)C(O)C(C)O4)c(C)c(O)c3c(O)c2C(=O)[C@H]1OC1CC(OC2CC(OC3CC(C)(O)C(O)C(C)O3)C(O)C(C)O2)C(O)C(C)O1 (stereo not given in full) | -31.1% (active) | -21.5% (active) | 11.4% | 13% | 7.28% (active) | 3.12% (active) | -26% (active) | 7.05% (active) | -4.86% (active) | -20.5% (active) | 13.2% | 7.1% (active) | -49.3% (active) | 18.4% | -70.3% (active) | 14.1% | 3.96% (active) | -33.2% (active) | -0.386% (active) | -23.9% (active)
7 | Cc1c(N)ccc(-c2ccc(N)c(C)c2S(=O)(=O)O)c1S(=O)(=O)O | 98% | 111% | 108% | 107% | 112% | 86.1% | 101% | 117% | 106% | 111% | 111% | 101% | 127% | 109% | 118% | 109% | 117% | 126% | 115% | 108%
8 | O=C(Nc1cccc([N+](=O)[O-])c1)c1ccc(Cl)c(Cl)c1 | 59.3% | 43.3% | 69.7% | 7.13% (active) | 77.6% | 51.6% | 60% | 68.3% | 67.4% | 89.7% | 74.8% | 79.9% | 30.2% | 80.7% | 62.8% | 54.4% | 58.7% | 83% | 92.5% | 93.1%
